In PMC4336329 (PLoS ONE, 2015):
Screen size: about 310,000 compounds; about 14,000 (4.5%) showed an effect of 50% or more. Effects have a minus sign here. The sample as a whole holds a higher share of strong results than the screen did.
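Further: peak tail current of the secondary pulse compared with the same well before compound.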

What follows are compounds tested against human ether-à-go-go-related gene (hERG) potassium channel (human, UniProt Q12809) (assay: primary screen, population patch clamp on CHO cells stably expressing hERG; higher = less effect of the substance).
human ether-à-go-go-related gene (hERG) potassium channel, sequence (Q12809 whole entry, looked up): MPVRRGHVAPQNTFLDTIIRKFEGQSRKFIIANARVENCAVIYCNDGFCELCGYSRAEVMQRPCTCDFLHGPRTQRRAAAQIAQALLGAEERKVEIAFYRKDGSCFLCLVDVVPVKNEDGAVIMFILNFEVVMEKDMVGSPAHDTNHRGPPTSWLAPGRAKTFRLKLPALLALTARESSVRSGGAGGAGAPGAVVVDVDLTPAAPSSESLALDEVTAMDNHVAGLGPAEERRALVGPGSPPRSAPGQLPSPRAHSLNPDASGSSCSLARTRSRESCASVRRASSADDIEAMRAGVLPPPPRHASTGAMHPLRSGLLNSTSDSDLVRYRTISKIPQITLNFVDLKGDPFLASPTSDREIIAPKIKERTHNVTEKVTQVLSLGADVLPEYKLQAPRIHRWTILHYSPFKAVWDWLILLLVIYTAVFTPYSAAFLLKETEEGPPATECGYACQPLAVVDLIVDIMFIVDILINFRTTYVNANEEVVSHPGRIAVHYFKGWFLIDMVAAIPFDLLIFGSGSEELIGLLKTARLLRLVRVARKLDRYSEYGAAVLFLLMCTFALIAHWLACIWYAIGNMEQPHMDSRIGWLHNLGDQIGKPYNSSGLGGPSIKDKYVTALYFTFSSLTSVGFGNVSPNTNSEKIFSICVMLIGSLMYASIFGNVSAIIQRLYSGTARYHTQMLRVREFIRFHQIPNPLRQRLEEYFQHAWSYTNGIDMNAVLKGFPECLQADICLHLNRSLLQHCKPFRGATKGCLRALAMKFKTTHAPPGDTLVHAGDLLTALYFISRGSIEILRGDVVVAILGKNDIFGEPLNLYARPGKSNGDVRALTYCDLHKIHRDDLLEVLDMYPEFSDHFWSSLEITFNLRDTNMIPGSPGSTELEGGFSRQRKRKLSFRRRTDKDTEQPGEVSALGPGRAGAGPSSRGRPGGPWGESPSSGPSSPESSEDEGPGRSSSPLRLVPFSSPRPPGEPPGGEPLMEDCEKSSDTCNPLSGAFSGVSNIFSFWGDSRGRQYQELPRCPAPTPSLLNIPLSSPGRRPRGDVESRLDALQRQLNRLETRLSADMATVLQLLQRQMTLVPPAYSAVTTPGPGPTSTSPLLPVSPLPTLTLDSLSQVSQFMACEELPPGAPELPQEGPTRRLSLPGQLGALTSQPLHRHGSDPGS
With `CN(C)CCCN(C(=O)c1ccc(S(=O)(=O)N2CCc3ccccc3C2)cc1)c1nc2c(F)cccc2s1.Cl` the “hERG current change (%, negative = inhibition) at 10uM” value was 4.85%.
For `O=C(C1CCCC1)N1CCCC(Nc2ccc(F)cc2)C1` (stereo not shown), the “hERG current change (%, negative = inhibition) at 10uM” value was -37.2%.
In the case of `COc1ccc(CCNC(=O)C2CCCN2C(=O)Nc2ccc(F)cc2)cc1OC` (stereo not shown), the “hERG current change (%, negative = inhibition) at 10uM” value was 16.5%.
In the case of `COc1ccc(C(=O)ON=C2CCN(c3ccc([N+](=O)[O-])cc3)CC2)cc1`, the “hERG current change (%, negative = inhibition) at 10uM” value was -68.5%.
In the case of `O=C(Nc1ccc(Oc2cccnc2)cc1)C1CCN(Cc2cccc(Cl)c2)CC1`, the “hERG current change (%, negative = inhibition) at 10uM” value was -52.8%.
`CCOC(=O)N1CCN(C(=O)c2nc3ccccc3s2)CC1` was tested, and the “hERG current change (%, negative = inhibition) at 10uM” value was -0.815%.
In the case of `COc1ccc(-c2ccc(N(C)C)cc2)cc1[C@H]1[C@H]2C=CC[C@@H](C)[C@@H]2C(=O)N1Cc1ccccc1`, the “hERG current change (%, negative = inhibition) at 10uM” value was 10.1%.
For `CC1=Nn2c(nnc2-c2ccco2)SC1`, the “hERG current change (%, negative = inhibition) at 10uM” value was -3.87%.
`O=C(Nc1cccc(F)c1)NC1CC2CCCC(C1)N2C1CC1` (stereo not shown) was tested, and the “hERG current change (%, negative = inhibition) at 10uM” value was -8.34%.
For `O=C(NCCC1=CCCCC1)c1ccc(-n2cncn2)c([N+](=O)[O-])c1`, the “hERG current change (%, negative = inhibition) at 10uM” value was -22.5%.
For `COc1ccccc1NC(=O)Nc1cnccn1`, the “hERG current change (%, negative = inhibition) at 10uM” value was -1.51%.
With `Cc1nc(-c2ccc(Cl)cc2)sc1C1(C)CC(c2ccc(C#N)cc2)=NO1` (stereo not shown) the “hERG current change (%, negative = inhibition) at 10uM” value was -29.2%.
`COc1ccc(/C=N/NC(=O)c2ccccc2O)cc1CN1CCOCC1` was tested, and the “hERG current change (%, negative = inhibition) at 10uM” value was -12.8%.
In the case of `CN(C)CCCN(C(=O)c1cccs1)c1nc2cc3c(cc2s1)OCO3.Cl`, the “hERG current change (%, negative = inhibition) at 10uM” value was -56.8%.
`O=C1CC2(CCN(C(=O)COc3ccccc3F)CC2)Oc2ccccc21` was tested, and the “hERG current change (%, negative = inhibition) at 10uM” value was -49.1%.
With `COc1ccc(CN2CCCC(N3CCN(c4ccc(OC)cc4)CC3)C2)cc1` (stereo not shown) the “hERG current change (%, negative = inhibition) at 10uM” value was -45%.
`COc1ccccc1NS(=O)(=O)c1cc(NC(=O)C(C)(C)C)ccc1N1CCOCC1` was tested, and the “hERG current change (%, negative = inhibition) at 10uM” value was -36.4%.
For `C/C(=N/NC(=O)CSc1ccccn1)c1ccc([N+](=O)[O-])cc1`, the “hERG current change (%, negative = inhibition) at 10uM” value was -64.2%.
For `COc1ccc(CCNCc2c(OC)ccc3ccccc23)cc1.O=C(O)C(=O)O`, the “hERG current change (%, negative = inhibition) at 10uM” value was -44.9%.
For `CN1c2ccccc2Oc2nnc(Cl)cc21`, the “hERG current change (%, negative = inhibition) at 10uM” value was -5.87%.
In the case of `CCOC(=O)c1ccc(N=c2sc(C(=O)OC)cc(=O)n2CCCN2CCOCC2)cc1.Cl`, the “hERG current change (%, negative = inhibition) at 10uM” value was -16.9%.
`Cc1cc(O)ccc1N/C=C(\C#N)c1nc2ccccc2o1` was tested, and the “hERG current change (%, negative = inhibition) at 10uM” value was 10.2%.
`Cc1cccc(NC(=S)NCCc2ccc(S(N)(=O)=O)cc2)c1C` was tested, and the “hERG current change (%, negative = inhibition) at 10uM” value was 11.4%.
With `Cc1cc(C(=O)N(C)C2CCCCC2)no1` the “hERG current change (%, negative = inhibition) at 10uM” value was 11.7%.
With `COc1cc([N+](=O)[O-])ccc1NC(=O)COC(=O)CCOc1ccc(C)cc1` the “hERG current change (%, negative = inhibition) at 10uM” value was -11.2%.
For `NC(=S)N/N=C1\CC(n2nnn(-c3cccc(Cl)c3)c2=S)C2COC1O2` (stereo not shown), the “hERG current change (%, negative = inhibition) at 10uM” value was -26.8%.
`CC(C)CNC(=S)N1CCC(NC(=O)C23CC4CC(CC(C4)C2)C3)CC1` was tested, and the “hERG current change (%, negative = inhibition) at 10uM” value was -7.73%.
For `O=C(Cc1ccc(F)cc1)N1CCN(c2ccc([N+](=O)[O-])cc2)CC1`, the “hERG current change (%, negative = inhibition) at 10uM” value was -69.5%.
With `O=C(NCCCn1ncc2ccccc21)c1cc(COc2c(F)cccc2F)on1` the “hERG current change (%, negative = inhibition) at 10uM” value was 6.73%.
In the case of `CCOC(=O)C1=NN(C(=O)c2ccc(OC)cc2)C(O)(c2ccc(Cl)cc2)C1` (stereo not shown), the “hERG current change (%, negative = inhibition) at 10uM” value was -75.5%.
For `COc1ccc(-n2cc(CN(C)C3CCOCC3)c(-c3cccc(F)c3)n2)cc1`, the “hERG current change (%, negative = inhibition) at 10uM” value was -29.1%.
`O=C(NCc1ccccc1)C12CN(Cc3ccccc3)CC1C(c1cccc([N+](=O)[O-])c1)=NO2` (stereo not shown) was tested, and the “hERG current change (%, negative = inhibition) at 10uM” value was -14.6%.
In the case of `Cc1nn(C(=O)c2cccc([N+](=O)[O-])c2)c(C)c1Sc1ccccc1`, the “hERG current change (%, negative = inhibition) at 10uM” value was 7.61%.
In the case of `Nc1c(C(=O)N2CCCC2)sc2nc(-c3ccccc3)ccc12`, the “hERG current change (%, negative = inhibition) at 10uM” value was -70.7%.
For `Cc1csc(NC(=O)CSc2nncc(=O)n2N)n1`, the “hERG current change (%, negative = inhibition) at 10uM” value was 19%.
In the case of `CN(Cc1ccccc1)C(=O)c1ccccc1NC(=O)c1ccco1`, the “hERG current change (%, negative = inhibition) at 10uM” value was 20%.
For `CC(C)c1[nH]nc2c1C1(CCN(Cc3ccccc3)CC1)C(C#N)=C(N)O2`, the “hERG current change (%, negative = inhibition) at 10uM” value was -25.5%.
For `O=C(CCCn1c(SCC(=O)Nc2ccccc2Cl)nc2ccccc2c1=O)NCC1CCCO1` (stereo not shown), the “hERG current change (%, negative = inhibition) at 10uM” value was -48.9%.
With `O=C(C1CCN(c2nnc(-n3cccc3)s2)CC1)N1CCCCC1` the “hERG current change (%, negative = inhibition) at 10uM” value was -6.55%.
In the case of `CCNS(=O)(=O)c1ccc(NC(=O)Nc2cccc(OC)c2)cc1`, the “hERG current change (%, negative = inhibition) at 10uM” value was 8.01%.
For `O=C(CCN1C(=O)/C(=C/c2ccc(F)cc2)SC1=S)NC1C=CS(=O)(=O)C1` (stereo not shown), the “hERG current change (%, negative = inhibition) at 10uM” value was -15.2%.
With `Cc1ccccc1S(=O)(=O)Cc1ccc(C(=O)N2CCN(c3ccc(F)cc3)CC2)o1` the “hERG current change (%, negative = inhibition) at 10uM” value was -64.3%.
For `CCCC(Oc1ccc(Br)cc1)c1nc2c3cc(OC)c(OC)cc3nc(=S)n2[nH]1` (stereo not shown), the “hERG current change (%, negative = inhibition) at 10uM” value was 14.5%.
For `CC(C)N(C(=O)COC(=O)c1ccccc1C(=O)N1CCN(c2ccc(F)cc2)CC1)C(C)C`, the “hERG current change (%, negative = inhibition) at 10uM” value was -55.9%.
With `CCc1nn(CCCC(=O)N2CCc3ccccc3C2)c(=O)c2cc3occc3n12` the “hERG current change (%, negative = inhibition) at 10uM” value was -29%.
For `CC(=O)c1c(C(C)=O)c(C)n(C(c2ccccc2)c2ccccc2)c1C`, the “hERG current change (%, negative = inhibition) at 10uM” value was -9.83%.
For `COc1ccccc1NC(=O)c1ccc(NC(=O)CN2CCN(C(=O)c3ccco3)CC2)cc1`, the “hERG current change (%, negative = inhibition) at 10uM” value was -72.9%.
With `Cl.OCCNCc1c(OCc2ccc(Cl)cc2)ccc2ccccc12` the “hERG current change (%, negative = inhibition) at 10uM” value was -77.4%.
In the case of `COCCCC1CCN(Cc2nc(Cc3ccccc3Cl)no2)CC1`, the “hERG current change (%, negative = inhibition) at 10uM” value was 5.07%.
With `Nc1nnnn1CC(=O)N/N=C/C=C/c1ccccc1` the “hERG current change (%, negative = inhibition) at 10uM” value was 16.1%.
In the case of `CCOC(=O)C1(Cc2ccccc2C)CCCN(S(=O)(=O)CC)C1` (stereo not shown), the “hERG current change (%, negative = inhibition) at 10uM” value was 13.9%.
For `CCCCn1c(=O)[nH]c(=O)c2c1nc(COc1ccc(C#N)cc1)n2CCC`, the “hERG current change (%, negative = inhibition) at 10uM” value was -57.2%.
For `CCn1c(CNC(=O)c2ccco2)nnc1SCC(=O)Nc1cc(F)ccc1C`, the “hERG current change (%, negative = inhibition) at 10uM” value was -0.0602%.
For `Cc1ncc(CO)c(/C=N/Nc2cccc(Cl)n2)c1O.Cl`, the “hERG current change (%, negative = inhibition) at 10uM” value was 8.89%.
`Cc1ccc(S(=O)(=O)N(C)/N=C/C=C/c2ccccc2)cc1` was tested, and the “hERG current change (%, negative = inhibition) at 10uM” value was 0.391%.
For `CC(C)(CN1CCC(Cc2ccccc2)CC1)NS(=O)(=O)c1ccccc1.O=C(O)C(=O)O`, the “hERG current change (%, negative = inhibition) at 10uM” value was -60.8%.
In the case of `COc1cc([N+](=O)[O-])cc(/C=N/NC(=O)Cn2cncn2)c1O`, the “hERG current change (%, negative = inhibition) at 10uM” value was 5.88%.
In the case of `COc1ccc(S(=O)(=O)N(CC(=O)N2CCN(C)CC2)c2ccc(C)cc2)cc1OC`, the “hERG current change (%, negative = inhibition) at 10uM” value was -11%.
In the case of `O=C(CSc1ccc2nnc(-c3ccc(Cl)cc3)n2n1)N1CCCc2ccccc21`, the “hERG current change (%, negative = inhibition) at 10uM” value was 1.71%.
With `COC(=O)c1[nH]c2cc(OC)ccc2c1NC(=O)CCN1CCSCC1` the “hERG current change (%, negative = inhibition) at 10uM” value was 7.01%.
In the case of `COc1ccc(N2CCN(C(=O)Cn3cnc4c(cnn4-c4ccc(C)cc4)c3=O)CC2)cc1`, the “hERG current change (%, negative = inhibition) at 10uM” value was -9.24%.
`O=C(Oc1nsnc1N1CCOCC1)N1CCOCC1` was tested, and the “hERG current change (%, negative = inhibition) at 10uM” value was 15.3%.
For `COC(=O)c1ccc2nc(NC(=O)C3CC3)sc2c1`, the “hERG current change (%, negative = inhibition) at 10uM” value was 14%.
With `COc1ccc(C(CC(=O)N2CCOCC2)c2c(OC)cc(OC)c3c(-c4ccccc4)cc(=O)oc23)cc1` (stereo not shown) the “hERG current change (%, negative = inhibition) at 10uM” value was 12%.
